# According to PubChem BioAssay:
# Calls of active or inactive are those of the source.
# Assays:
# [1] = system: Plasmodium falciparum Sir2 (PF13_0152, Sir2A); assay: pfSir2 binders on small-molecule microarrays, primary screen, biochemical, small-molecule microarray, 635 nm fluorescence (AID 1098); settings: small-molecule microarray binding, fluorescence 635 nm; higher = more signal;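 note: score merges spot fluorescence intensity with its signal-to-noise ratio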
# [2] = small-molecule microarray binders of probe aDKK1, primary screen, biochemical, biotinylated probe, 635/667 nm fluorescence (AID 1099); settings: higher = more signal;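 note: score merges 667nm spot fluorescence with signal to noise across triplicate slides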
# [3] = small-molecule microarray binders of probe aCHRDL2, primary screen, biochemical, biotinylated probe, 635/667 nm fluorescence (AID 1100); settings: higher = more signal
# [4] = splicing luciferase reporter signal modulators, primary screen, spliceosome inhibition project, cell-based, HEK293, splice +/- reporter (AID 1101); settings: luminescence, 24 h, higher = more signal, called active from +8 up or from −8 down;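 note: HEK293 cells carrying a splicing-competent luciferase reporter gene; test concentration not given here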
# [5] = target: Fibroblast growth factor 10 (Homo sapiens) (UniProt O15520); assay: FGF10 binders on small-molecule microarrays, primary screen, biochemical, small-molecule microarray, 635 nm fluorescence (AID 1102); settings: FGF10 binding, fluorescence 635 nm, higher = more signal
# [6] = system: glycogen synthase kinase-3 (GSK3A per assay name; protocol says GSK3B); assay: GSK3 binders on small-molecule microarrays, primary screen, biochemical, small-molecule microarray, 635 nm fluorescence, GSK3A (AID 1103); settings: small-molecule microarray binding, fluorescence 635 nm; higher = more signal; note: the record names both GSK3A and GSK3B
# [7] = target: Epidermal growth factor receptor (Homo sapiens) (UniProt P00533); assay: EGFR binders on small-molecule microarrays, primary screen, biochemical, small-molecule microarray, 635 nm fluorescence (AID 1104); settings: EGFR binding, higher = more signal;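 note: score merges 667 nm emission intensity with spot signal to noise over triplicate slides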
# [8] = target: Follistatin-related protein 3 (Homo sapiens) (UniProt O95633); assay: FSTL3 binders on small-molecule microarrays, primary screen, biochemical, small-molecule microarray, 635 nm fluorescence (AID 1105); settings: FSTL3 binding, higher = more signal;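 note: score merges emission near 667 nm and signal to noise per printed spot across three slides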
# [9] = target: Dickkopf-related protein 1 (Homo sapiens) (UniProt O94907); assay: DKK1 binders on small-molecule microarrays, primary screen, biochemical, small-molecule microarray, 635 nm fluorescence scan (AID 1106); settings: DKK1 binding, higher = more signal;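 note: score merges emission near 667 nm with signal to noise over three replicate slides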
# [10] = system: Inhibin beta A chain (activin A); assay: INHBA (activin A) binders on microarrays, primary screen, biochemical, small-molecule microarray, 635 nm fluorescence scan (AID 1107); settings: small-molecule microarray binding, higher = more signal;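 note: mouse activin A protein probed at 4.33 µg/mL on printed slides; score merges bound-protein fluorescence near 667 nm with spot signal-to-noise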
# [11] = system: Human papillomavirus type 1a protein E7 (residues 44-93); assay: HPV1a E7 fragment binders on microarrays, primary screen, biochemical, small-molecule microarray, residues 44-93, 635 nm fluorescence (AID 1108); settings: small-molecule microarray binding, fluorescence 635 nm; higher = more signal;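 note: E7 fragment applied at 1 µg/mL in TBST for 1 h at 4 C; score combines spot fluorescence with its signal to noise ratio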
# [12] = modulators of HCV replicon luciferase signal, primary screen, HCV replication inhibitor project, Huh7 cells, luciferase reporter (AID 1109); settings: 48 h, higher = more signal;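 note: huh7 hepatoma cells harbouring a luciferase neomycin HCV replicon reporter; luciferase luminescence as measure of HCV replicon replication; test concentration not given here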
# [13] = target: Left-right determination factor 2 (Homo sapiens) (UniProt O00292); assay: LEFTY2 binders on small-molecule microarrays, primary screen, biochemical, small-molecule microarray, 635 nm fluorescence scan (AID 1110); settings: LEFTY2 binding, higher = more signal
# [14] = target: Calmodulin-1 (Homo sapiens) (UniProt P0DP23); assay: CALM1 binders on microarrays, EGTA buffer, profiling panel, biochemical, small-molecule microarray, Cy5-labelled CALM1 (AID 1111); settings: Cy5-CALM1 binding fluorescence, higher = more signal;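 note: labelled calmodulin applied in Tris saline Tween buffer holding calcium plus EGTA and DTT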
# [15] = target: Calmodulin-1 (Homo sapiens) (UniProt P0DP23); assay: calcium-bound CALM1 binders on microarrays, profiling panel, artefact control for SMM control-protein annotation, biochemical, small-molecule microarray, Cy5-labelled CALM1, plus calcium (AID 1112); settings: Cy5-CALM1 binding fluorescence, higher = more signal;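 note: score merges spot fluorescence with signal to noise from triplicate slides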
# [16] = small-molecule microarray binders of probe aWnt5a, primary screen, biochemical, biotinylated probe, 635/667 nm fluorescence (AID 1113); settings: higher = more signal;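 note: score merges 667 nm fluorescence intensity with signal-to-noise per printed feature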
# [17] = small-molecule microarray binders of probe aShh, primary screen, biochemical, biotinylated probe, 635/667 nm fluorescence (AID 1114); settings: higher = more signal;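 note: probe is biotin-labelled aShh protein from a stem cell growth factor screen; measures binding of labelled protein to compounds printed on the slide; score merges feature fluorescence at 667 nm with signal-to-noise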
# [18] = small-molecule microarray binders of probe aNog, primary screen, biochemical, biotinylated probe, 635/667 nm fluorescence (AID 1115); settings: higher = more signal;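 note: probe is biotinylated aNog protein used at 0.15 µg/mL for 1 h at 4 C; z-score combines 667 nm fluorescence of each spot with its signal to noise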
# [19] = target: Torsin-1A-interacting protein 1 (Homo sapiens) (UniProt Q5JTV8); assay: LAP1 binders from COS7 cell lysate, primary screen, small-molecule microarray, 635/667 nm fluorescence (AID 1116); settings: COS7-hLAP1 lysate binding, 635 nm fluorescence, higher = more signal
# [20] = target: Alpha-bungarotoxin (Bungarus multicinctus) (UniProt P60615); assay: alpha-bungarotoxin binders on microarray, profiling panel, artefact control for SMM control protein annotation, biochemical, small-molecule microarray, Alexa647 label, 635/667 nm fluorescence (AID 1117); settings: alpha-BTX-A647 binding fluorescence, higher = more signal
# Chain of Alpha-bungarotoxin (Bungarus multicinctus) (P60615 whole entry, looked up): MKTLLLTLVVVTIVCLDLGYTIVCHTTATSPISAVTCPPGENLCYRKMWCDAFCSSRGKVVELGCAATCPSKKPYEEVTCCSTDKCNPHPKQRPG
# Chain of Left-right determination factor 2 (Homo sapiens) (O00292 whole entry, looked up): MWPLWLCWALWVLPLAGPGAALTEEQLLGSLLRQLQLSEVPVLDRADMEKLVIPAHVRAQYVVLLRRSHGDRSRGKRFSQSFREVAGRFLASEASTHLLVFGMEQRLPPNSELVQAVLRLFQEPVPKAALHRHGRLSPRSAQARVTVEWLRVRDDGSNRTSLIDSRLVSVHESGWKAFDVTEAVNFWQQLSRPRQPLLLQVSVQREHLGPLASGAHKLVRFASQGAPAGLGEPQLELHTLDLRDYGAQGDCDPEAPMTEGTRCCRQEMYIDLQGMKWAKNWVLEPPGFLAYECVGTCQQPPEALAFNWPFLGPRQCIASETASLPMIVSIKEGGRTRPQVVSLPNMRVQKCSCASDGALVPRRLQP
# Chain of Dickkopf-related protein 1 (Homo sapiens) (O94907 whole entry, looked up): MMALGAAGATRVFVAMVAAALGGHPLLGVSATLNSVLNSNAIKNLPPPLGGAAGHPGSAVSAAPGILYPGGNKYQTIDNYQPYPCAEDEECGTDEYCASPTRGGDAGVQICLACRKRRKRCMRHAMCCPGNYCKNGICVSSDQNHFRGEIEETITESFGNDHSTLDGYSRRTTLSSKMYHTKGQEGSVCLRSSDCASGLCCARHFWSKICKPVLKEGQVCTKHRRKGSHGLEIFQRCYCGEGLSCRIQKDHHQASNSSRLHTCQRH
# Chain of Fibroblast growth factor 10 (Homo sapiens) (O15520 whole entry, looked up): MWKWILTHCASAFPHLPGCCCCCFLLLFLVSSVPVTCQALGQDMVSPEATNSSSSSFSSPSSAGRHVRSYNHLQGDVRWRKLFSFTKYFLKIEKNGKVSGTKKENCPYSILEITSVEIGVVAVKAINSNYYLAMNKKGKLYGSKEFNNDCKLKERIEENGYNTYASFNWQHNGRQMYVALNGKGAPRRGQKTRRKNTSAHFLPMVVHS
# Chain of Torsin-1A-interacting protein 1 (Homo sapiens) (Q5JTV8 whole entry, looked up): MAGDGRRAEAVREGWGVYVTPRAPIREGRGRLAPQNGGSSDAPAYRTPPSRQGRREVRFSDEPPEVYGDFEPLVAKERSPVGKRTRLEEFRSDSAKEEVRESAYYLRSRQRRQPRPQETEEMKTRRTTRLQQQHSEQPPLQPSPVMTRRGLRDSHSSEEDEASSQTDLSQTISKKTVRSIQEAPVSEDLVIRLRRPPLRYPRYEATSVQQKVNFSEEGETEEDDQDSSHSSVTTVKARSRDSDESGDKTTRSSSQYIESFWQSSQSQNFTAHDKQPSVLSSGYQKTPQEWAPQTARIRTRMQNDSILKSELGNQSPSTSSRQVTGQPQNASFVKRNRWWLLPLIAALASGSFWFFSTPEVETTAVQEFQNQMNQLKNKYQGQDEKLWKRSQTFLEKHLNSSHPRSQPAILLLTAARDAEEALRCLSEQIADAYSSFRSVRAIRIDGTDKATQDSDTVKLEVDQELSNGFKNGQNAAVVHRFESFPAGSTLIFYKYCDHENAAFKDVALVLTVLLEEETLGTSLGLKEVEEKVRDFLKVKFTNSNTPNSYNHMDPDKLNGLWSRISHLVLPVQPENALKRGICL
# Chain of Epidermal growth factor receptor (Homo sapiens) (P00533 whole entry, looked up): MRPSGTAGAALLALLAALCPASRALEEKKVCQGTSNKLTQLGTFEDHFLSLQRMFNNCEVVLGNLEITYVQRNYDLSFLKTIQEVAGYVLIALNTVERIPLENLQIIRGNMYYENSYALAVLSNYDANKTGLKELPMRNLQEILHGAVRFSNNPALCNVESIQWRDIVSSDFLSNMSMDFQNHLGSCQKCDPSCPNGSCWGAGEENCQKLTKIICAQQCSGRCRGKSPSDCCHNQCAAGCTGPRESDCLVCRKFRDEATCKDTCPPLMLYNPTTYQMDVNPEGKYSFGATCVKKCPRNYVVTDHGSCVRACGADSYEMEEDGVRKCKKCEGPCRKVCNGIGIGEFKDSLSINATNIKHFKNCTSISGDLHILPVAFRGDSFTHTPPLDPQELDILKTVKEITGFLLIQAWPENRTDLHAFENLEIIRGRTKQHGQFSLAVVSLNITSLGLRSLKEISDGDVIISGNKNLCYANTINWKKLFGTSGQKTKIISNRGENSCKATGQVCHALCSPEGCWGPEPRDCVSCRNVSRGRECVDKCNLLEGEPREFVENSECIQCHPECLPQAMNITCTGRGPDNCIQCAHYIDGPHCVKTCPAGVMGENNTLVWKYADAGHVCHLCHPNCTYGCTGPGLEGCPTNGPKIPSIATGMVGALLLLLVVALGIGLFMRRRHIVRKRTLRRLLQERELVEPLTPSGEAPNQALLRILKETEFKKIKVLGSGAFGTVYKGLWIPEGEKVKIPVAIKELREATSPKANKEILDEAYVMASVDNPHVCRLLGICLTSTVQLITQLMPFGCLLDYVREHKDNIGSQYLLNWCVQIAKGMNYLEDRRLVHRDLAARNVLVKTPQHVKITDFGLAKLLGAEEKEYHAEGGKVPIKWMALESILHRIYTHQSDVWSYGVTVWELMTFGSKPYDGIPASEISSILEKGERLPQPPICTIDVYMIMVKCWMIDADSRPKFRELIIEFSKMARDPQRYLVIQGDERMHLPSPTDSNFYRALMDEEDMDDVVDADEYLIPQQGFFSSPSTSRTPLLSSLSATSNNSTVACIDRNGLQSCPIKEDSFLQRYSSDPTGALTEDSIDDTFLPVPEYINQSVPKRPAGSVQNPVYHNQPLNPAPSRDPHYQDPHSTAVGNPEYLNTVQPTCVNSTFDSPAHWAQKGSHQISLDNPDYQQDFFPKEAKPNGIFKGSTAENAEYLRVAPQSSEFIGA
# Chain of Follistatin-related protein 3 (Homo sapiens) (O95633 whole entry, looked up): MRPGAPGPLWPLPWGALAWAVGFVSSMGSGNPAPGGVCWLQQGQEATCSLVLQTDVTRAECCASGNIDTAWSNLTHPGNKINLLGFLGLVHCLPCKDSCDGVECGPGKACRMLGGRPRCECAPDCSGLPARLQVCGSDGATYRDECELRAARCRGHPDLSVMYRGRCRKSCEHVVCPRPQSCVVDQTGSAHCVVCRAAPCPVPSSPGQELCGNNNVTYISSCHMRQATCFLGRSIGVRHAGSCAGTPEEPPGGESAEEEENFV
Structure (SMILES),composite z-score [1],composite z-score [2],composite z-score [3],z-score [4],composite z-score [5],composite z-score [6],composite z-score [7],composite z-score [8],composite z-score [9],composite z-score [10],composite z-score [11],z-score [12],composite z-score [13],composite z-score [14],composite z-score [15],composite z-score [16],composite z-score [17],composite z-score [18],composite z-score [19],composite z-score [20]
O=C1NC(=O)C2C1C=CC(C(O)Cc1ccccc1)N2Nc1ccccn1 (stereo not given),0.0468,0.133,-0.321,-0.818 (inactive),0.156,0.0157,0.377,0.233,0.0833,0.97,0.555,-0.377,0.185,0.0084,-0.541,0.0328,-0.0793,0.342,0.818,1.34
COC(=O)[C@@]1(Cc2ccc(OC)cc2)[C@H]2c3cc(C(=O)N4CCCC4)n(Cc4cc(F)c(F)c(F)c4)c3C[C@H]2CN1C(=O)c1ccccc1,1.08,2.47,1.59,-1.28 (inactive),1.15,1.3,1.12,1.32,-0.279,0.835,1.37,0.323,0.342,2.69,1.59,1.11,2.22,1.07,1.52,2.06
C=CC[C@@H]1C=C[C@H](ON=C(C)CCN2CCc3nc(CC)c(CC)cc3C2)[C@@H](CO)O1,1.17,0.0057,0.386,0.00248 (inactive),-0.0543,0.491,0.609,1.14,0.907,1.8,0.714,-1.57,0.83,-0.42,-1.34,0.0634,0.0952,0.222,0.779,0.243
CCOC(=O)C[C@H]1[C@H](OC(=O)c2ccc(C(=O)c3ccccc3)cc2)[C@@H](NC(=O)c2ccc(-c3ccccc3)cc2)c2cc(OCCCO)ccc2N1C(=O)c1ccc2ccccc2n1,1.02,-0.301,-0.432,-0.784 (inactive),1.29,0.838,0.519,0.775,0.606,0.23,1.07,-0.91,0.757,-0.299,-0.766,0.0835,-0.317,-0.621,0.249,0.774
COC(=O)[C@H](C)NC(=O)CCC1CC(OC(=O)NCCc2ccc(F)cc2)CC2(CCCC(COC(=O)NCC(c3ccccc3)c3ccccc3)O2)O1 (stereo not given in full),0.713,-0.389,-0.498,-0.527 (inactive),0.377,0.756,0.384,0.691,0.457,-0.0097,1.39,-0.375,0.386,0.084,-0.443,-0.124,0.0062,-0.152,0.516,0.853
CC1CC/C=C\[C@H]2OC34C=CCN(Cn5nnc6ccccc65)C(=O)[C@H]3N(CCO)C(=O)[C@@H]4C2C(=O)O1 (stereo not given in full),2,-0.559,0.514,-1.58 (inactive),-1.16,0.476,-1.01,0.0695,-0.52,1.19,-0.487,-0.505,-0.28,-0.614,0.383,-0.147,-0.291,-0.256,2,-0.118
CCOC(=O)CCN1C(=O)[C@H]2[C@H]3[C@H](O)C=CC(=O)[C@@H]3CC[C@H]2C1=O,0.0705,-0.222,-0.437,-0.173 (inactive),0.605,0.323,0.678,0.518,0.541,-0.0901,-0.219,0.158,0.61,-0.0738,-0.583,-0.202,-0.262,-0.147,0.174,0.335
CCCNC(=O)OC[C@H]1O[C@H](CCON=C[C@@H](OC)[C@H](C)C=CCC(=O)OC)C=C[C@@H]1Oc1ccc(OC)cc1,0.638,-0.305,-0.528,-0.213 (inactive),0.463,-0.0589,0.15,0.109,0.482,0.717,0.0209,-1.72,0.453,-1.81,-0.848,-0.119,-0.01,-0.318,0.322,0.908
CC[C@@H](c1ccccc1)n1c(=O)n2n(c1=O)[C@H]1[C@H](O)[C@@H]3O[C@@H]3C(=NOCC(C)C)[C@H]1CC2,0.315,-0.187,-0.532,1.26 (inactive),-0.0238,0.0344,0.143,0.227,0.202,-0.0597,0.284,-2.11,0.143,-0.0128,-0.178,-0.12,-0.14,-0.407,0.107,-0.088
COC(=O)c1c(CC[C@@H](CO)NC(=O)N[C@H](Cc2ccccc2)Cn2cc(-c3ccccc3N)nn2)oc(C(C)=O)c1C(=O)OC,0.326,0.759,0.886,0.433 (inactive),0.865,0.355,-0.165,0.204,-0.299,0.95,0.734,-1.35,-0.104,-0.0936,-0.656,-0.001,0.0326,1.12,1.54,0.57
COCC(=C=CC[C@@H](O)c1ccccc1OCCO)CCO,0.718,0.117,0.09,0.0385 (inactive),1.49,-0.0421,-0.423,0.135,0.335,0.706,0.692,-0.779,-0.0632,0.0775,0.119,-0.206,0.0796,-0.333,0.416,0.113
